Bioassay records: PubChem, National Center for Advancing Translational Sciences (NCATS)
Sampled rows, rich in hits. Any-hit rate of the full collection: about 9.3%.
VACV mCherry inh: vaccinia inhibition (mCherry reporter); 310,000 compounds, 0.63% hits; AID 720579; Potency, µM (series often up to 36.5 µM), actives largely listed as inhibitors; Vaccinia virus mCherry reporter infection, fluorescence; calls by dose curve; tested in A549 cells; note: nearly all actives have a fitted effect of over 35% in size
HCV inhibitor: blocks hepatitis C virus. Huh7.5.1 HCVcc-Cre infection, luciferase reporter, 44 h. Potency, µM (series often up to 41.8 µM), usual class: inhibitors. 340,000 compounds, 3.4% hits. AID 651820
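Reporter virus HCVcc-Cre (~0.5 moi) infects cells exposed to compound; seeding density 1,000 cells/well with 4 h settling beforehand. Luminescence, 15 sec read, taken 44 h post-infection following a 15 min RT substrate incubation.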
Vaccinia Venus: inhibitors of vaccinia virus (Venus reporter) | Vaccinia virus Venus reporter expression, fluorescence | Potency, µM (highest dose often 36.5 µM), actives largely listed as inhibitors | 330,000 compounds, 0.46% hits; calls by dose curve; tested in A549 cells; note: nearly all actives have a fitted effect of over 30% in size
HCMV antiviral: inhibitors of human cytomegalovirus; AID 1259415; activity change, negative = inhibition, % at 57.5 µM; 410,000 compounds, 4.5% hits; HFF cells, HCMV-luciferase reporter, 72 h; active compounds read low; in the data active = activity change below about -60%; inconclusive = no clear call, values can overlap the other calls; inactive = above about -39%
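After 16 h attachment at 37C, HFF cells received test compound and HCMV-luciferase (1 PFU/cell); reporter luminescence read 72 h later, data normalized against buffer-only and known inhibitor Salinomycin.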
FMDV inh: blocks foot and mouth disease virus. AID 1159524. Potency, µM (series often up to 57.9 µM), most hits filed as inhibitors. 410,000 compounds, 1.2% hits. FMDV antiviral cell-based qHTS; calls by dose curve; tested in HEK293T cells; note: read-out not given here; nearly all actives have a fitted effect of over 45% in size
Sm TGR inh: blocks Schistosoma mansoni thioredoxin glutathione reductase | purified TGR, DTNB reduction, TNB absorbance 405 nm | Potency, µM (titrated, usually from 114 µM), actives largely listed as inhibitors | 360,000 compounds, 3% hits | Q962Y6; note: nearly all actives have a fitted effect of over 60% in size
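First, TGR (20 nM dispensed) and NADPH were mixed with compound. Second, a 15 min room-temperature incubation followed. Third, further NADPH and then DTNB were added to start the reaction. Finally, TNB absorbance was monitored kinetically.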
Large screens that a line does not name were inactive. Unless noted, calls come from the whole dose curve; as a rule, active = well fitted curve in the direction sought with a large enough effect; inconclusive = small, poorly fitted or top-dose-only effect, or another doubt; inactive = no such curve, though single readings can be large; an effect the other way counts as inactive or inconclusive.

Cc1ccccc1NS(=O)(=O)c1ccc(C(=O)NCC(C)(C)N2CCOCC2)cc1	HCV inhibitor inconclusive, HCMV antiviral -67
O=[N+]([O-])c1ccc(N2CCN(Cc3ccc4c(c3)OCO4)CC2)nc1	VACV mCherry inh inconclusive, HCV inhibitor inconclusive, FMDV inh inconclusive
CCCn1c(CN2CCCCC2CC)nc2c1c(=O)n(C)c(=O)n2C (centres undefined)	none
Cc1nn(C)c(C)c1NS(=O)(=O)c1ccc(Cl)cc1	HCV inhibitor inconclusive
O=C(O)CCc1ccc(-c2cccs2)n1-c1ccc(C(=O)O)cc1	Sm TGR inh 7.94µM
Cc1cccc(/C=C/c2onc(C)c2S(=O)(=O)N2CCC(C(=O)N3CCCCC3)CC2)c1	HCV inhibitor 10µM
CCOP(=S)(OCC)N1CC1	none (no result: Sm TGR inh)
O=C(COc1ccccc1Cl)NC1CC1	none (no result: VACV mCherry inh, Vaccinia Venus)
O=C(NNc1nc2ccccc2s1)c1ccccc1F	HCMV antiviral -67
COc1ccc(C(=O)Nc2ccc(N3CCOCC3)cc2)cc1OC	none
COc1cccc(NC(=S)Nc2cccnc2)c1	Sm TGR inh 40µM
CCCCn1c(-c2csc3c2CCC(C)C3)n[nH]c1=S (centres undefined)	HCV inhibitor inconclusive, HCMV antiviral -61 (no result: VACV mCherry inh, Vaccinia Venus)
COCCNC(=O)Cc1c(C)c2c(cc(C)c3c(C(C)(C)C)coc32)oc1=O	VACV mCherry inh inconclusive, HCV inhibitor inconclusive, Vaccinia Venus inconclusive, HCMV antiviral -61, FMDV inh inconclusive
CCN(CC)S(=O)(=O)c1ccc(N2CCN(c3ccccc3OC)CC2)c(N)c1	VACV mCherry inh inconclusive, HCV inhibitor inconclusive, HCMV antiviral -80.2, FMDV inh 22.4µM
O=C(CNS(=O)(=O)c1c(F)cccc1F)NC1CCCc2ccccc21 (centres undefined)	none (no result: Sm TGR inh)
CC(C(=O)O)n1cc(Cl)cn1 (centres undefined)	HCV inhibitor 4.5µM, HCMV antiviral inconclusive
O=C(Nc1cccc(C(F)(F)F)c1)c1ccc2sc([C@H]3C[C@H](O)[C@@H](CO)O3)nc2c1	VACV mCherry inh inconclusive, Vaccinia Venus inconclusive, HCMV antiviral -91, FMDV inh 20µM (no result: HCV inhibitor, Sm TGR inh)
COc1cc(/C=N/n2c(-c3ccccc3)n[nH]c2=S)cc(OC)c1O	VACV mCherry inh inconclusive, Sm TGR inh 32µM
COc1ccc(Cl)cc1NC(=O)COC(=O)c1c(-c2ccccc2)noc1C	HCV inhibitor 4µM, FMDV inh inconclusive (no result: VACV mCherry inh, Vaccinia Venus)
Cc1ccc(N(CC(C)C)S(=O)(=O)c2nnc(NC(=O)C(C)C)s2)cc1	none (no result: HCV inhibitor)
COc1ccc(CC(NC(C)=O)C(=O)NC2CCN(C(=O)C3CCCCC3)CC2)c(OC)c1 (centres undefined)	none
Cc1nc2ccc([N+](=O)[O-])cc2nc1C	none
COc1ccc(CC(=O)N2CC(=O)Nc3ccc(Br)cc3C2c2ccc(F)cc2)cc1 (centres undefined)	none (no result: HCV inhibitor)
CN(CC(=O)Nc1ccccc1C(F)(F)F)Cc1c(O)ccc2ccccc12	Sm TGR inh 1µM
CCCOc1ccc2cc(-c3ccccn3)c(=O)oc2c1	HCMV antiviral -77, FMDV inh 10µM
O=C(c1cnc2ccc3ccccc3c2c1)c1cc(F)ccc1O	VACV mCherry inh inconclusive, HCV inhibitor 5.6µM, FMDV inh inconclusive
O=C1C2ON(c3ccccc3)C(c3ccncc3)C2C(=O)N1c1ccc(Br)cc1 (centres undefined)	Sm TGR inh 45µM (no result: VACV mCherry inh, Vaccinia Venus)
Cn1c(SCC(=O)NC2CC2)nnc1C1CC1	none
CCN(c1ccccc1)S(=O)(=O)c1cccc(C(=O)NCC(c2ccc(OC)cc2)N2CCCCC2)c1 (centres undefined)	none (no result: HCV inhibitor, Sm TGR inh)
CC(=O)Nc1ccc(NC(=O)c2ccc(COc3ccccc3)cc2)cc1	none (no result: VACV mCherry inh, Vaccinia Venus)
CC(=O)c1c(C)[nH]c(C(=O)Nc2cccc(S(=O)(=O)N(C)C)c2)c1C	HCV inhibitor inconclusive
O=C(NC(=S)Nc1ccc2cn[nH]c2c1)c1ccccc1	HCV inhibitor inconclusive, Sm TGR inh 14µM
Cc1cc(CNC(=O)COC(=O)Cn2[nH]c(=O)c3ccccc3c2=O)cc(C)c1O	HCMV antiviral -98
COc1ccc(CCNC(=O)c2noc(C)c2[N+](=O)[O-])cc1OC	Sm TGR inh 35.5µM
Fc1ccc(NC(=S)Nc2cccnc2)cc1	none (no result: Sm TGR inh)
O=C(NNc1nc2ccccc2s1)Nc1ccc(F)cc1	none (no result: VACV mCherry inh, Vaccinia Venus)
O=C(Cn1c2ccccc2c(=O)c2ccccc21)N/N=C/c1cc([N+](=O)[O-])ccc1N1CCCCCC1	HCV inhibitor 2.5µM, HCMV antiviral -73
CCCC(C(=O)NC(C)(C)C)N(Cc1ccccc1Cl)C(=O)c1snc(C(N)=O)c1N (centres undefined)	HCV inhibitor inconclusive (no result: VACV mCherry inh, Vaccinia Venus)
Cc1noc(C)c1COC(=O)/C=C/c1ccccc1Cl	HCV inhibitor inconclusive
Cc1cccc(C)c1NC(=O)CN(C)C(=O)C1CCCCC1	none (no result: VACV mCherry inh, Vaccinia Venus)
CC(C)CN1C(=O)C(=O)N(CC(=O)N2c3ccccc3NC(=O)CC2C)C1=O (centres undefined)	none
CC(C)(C)c1ccc(C(=O)N/N=C/c2cccc(Cl)c2)cc1	HCV inhibitor 7.1µM (no result: VACV mCherry inh, Vaccinia Venus)
O=S(=O)(O/N=C1\CCCc2ccccc21)c1ccc(Cl)cc1	none
Cc1nc2ccccc2nc1CN1CCC(CO)(CC2CCCCO2)CC1 (centres undefined)	Sm TGR inh inconclusive
CCn1c(SCC(=O)Nc2nc(-c3ccccc3)cs2)nnc1-c1ccccc1O	HCV inhibitor 11µM, Vaccinia Venus inconclusive, FMDV inh 35µM (no result: VACV mCherry inh)
Nc1nc(O)c(N=Nc2ccc(S(N)(=O)=O)cc2)c(=O)[nH]1	none
CCN(CC)c1ccc(/C=C(\C#N)C(=O)c2ccc(Br)cc2)cc1	HCMV antiviral -65
CC1=CCC2COC(c3ccc[n+](Cc4ccccc4)c3)C1C2 (centres undefined)	HCMV antiviral inconclusive, Sm TGR inh 35µM
CC(C)=NOc1nc(NC(=O)NS(=O)(=O)c2ccccc2Cl)nc(N(C)C)n1	none (no result: Sm TGR inh)
C=CCNC(=S)Nc1ccc(OC(=O)Nc2ccc(Cl)c(Cl)c2)cc1	Sm TGR inh 35µM
Cc1cc(NC(=O)CSc2nc3ccccc3c(=O)n2CCCC(=O)NCc2ccccc2)n[nH]1	HCMV antiviral inconclusive (no result: VACV mCherry inh, Vaccinia Venus)
CC1=C(C(=O)OCc2ccccc2)C(c2cccnc2)n2nnnc2N1 (centres undefined)	none
Cn1nccc1NC(=O)Nc1cccc(Cl)c1Cl	HCMV antiviral inconclusive
O=C(NC1CCN(Cc2ccccc2)CC1)c1ccccc1OCc1ccccc1	HCV inhibitor 25µM, FMDV inh inconclusive (no result: VACV mCherry inh, Vaccinia Venus)
CSc1ccc(-c2cc(=O)c3ccccc3o2)cc1	HCV inhibitor inconclusive, HCMV antiviral -72.3
CN(C)S(=O)(=O)c1ccc(NC(=O)COc2ncnc3c2cnn3-c2ccccc2)cc1	HCMV antiviral inconclusive
